Shown is part of a subset that was picked to be rich in hits.
ROCK2 inh: inhibitors of human Rho kinase 2 | O75116 | purified ROCK2, Kinase-Glo ATP depletion luminescence | inhibition, % at 6 µM | actives 0.35% (n = 60,000);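 active means inhibition above the screen-wide mean inhibition plus 3 SD, cut at about 18% in these data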;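 further: plate controls were DMSO wells for no effect and Y-27632 control wells after no-enzyme background subtraction for full effect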
PKA inh: blocks human protein kinase A activity; PKA Kemptide phosphorylation, Kinase-Glo ATP luminescence; P17612; inhibition, % at 6 µM; actives 0.1% (n = 65,000); AID 524;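 active means inhibition above the screen-wide mean inhibition plus 3 SD, cut at about 21% in these data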
hDAT+cocaine: human DAT dopamine uptake with cocaine, either direction. actives 1.3% (n = 110,000). B-score at 10 µM. Q01959. LLC-PK1 hDAT cells, [14C]-dopamine uptake with cocaine IC80; actives deviate in either direction;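 active means Z score or B-score, a plate-position-corrected score, falls beyond the plate's 99.7% confidence bounds, in either direction; inactive means both scores lie inside the 99.7% bounds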;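 further: scored against the spread of the other compound wells on the same plate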
Target sequence (Q01959 whole entry, looked up): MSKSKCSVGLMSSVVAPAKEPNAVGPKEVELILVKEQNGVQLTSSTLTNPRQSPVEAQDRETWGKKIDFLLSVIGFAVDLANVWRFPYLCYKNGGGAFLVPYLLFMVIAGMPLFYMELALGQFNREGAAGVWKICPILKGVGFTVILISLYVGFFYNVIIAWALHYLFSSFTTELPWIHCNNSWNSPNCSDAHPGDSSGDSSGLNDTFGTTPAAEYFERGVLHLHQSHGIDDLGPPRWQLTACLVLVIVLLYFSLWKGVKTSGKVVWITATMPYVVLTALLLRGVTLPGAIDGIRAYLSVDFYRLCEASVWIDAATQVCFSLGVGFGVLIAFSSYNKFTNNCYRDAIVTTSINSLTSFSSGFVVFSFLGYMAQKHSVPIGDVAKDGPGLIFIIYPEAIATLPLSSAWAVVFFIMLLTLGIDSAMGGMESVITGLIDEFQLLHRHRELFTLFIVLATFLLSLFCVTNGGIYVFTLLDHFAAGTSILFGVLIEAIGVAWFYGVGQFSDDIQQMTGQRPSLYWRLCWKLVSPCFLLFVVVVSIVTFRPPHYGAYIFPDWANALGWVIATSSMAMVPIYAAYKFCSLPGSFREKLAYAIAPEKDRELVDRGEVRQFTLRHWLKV
D1 allo mod: allosteric modulators of human D1 dopamine receptor; HEK293 D1, CRE-luciferase, dopamine EC30 potentiation; actives deviate in either direction; B-score at 10 µM; actives 5.9% (n = 58,000);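 active means luminescence count or its row- and column-corrected plate score outside the 99.7% band of the plate's sample wells, on either side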
D1 PAM confirm: D1 receptor (human) allosteric modulation, confirmed | shares compounds with D1 allo mod | HEK293 D1 CRE-luciferase, dopamine EC30 potentiation; hits give high values | luminescence at 10 µM | actives 88% (n = 2,200) | AID 642;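 active means luminescence in either of two replicates above the same-plate mean plus 3 SD of the low-dose dopamine control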
D1 no dopamine: D1 (human) signaling in absence of dopamine. luminescence at 10 µM. shares compounds with D1 allo mod. HEK293 D1 CRE-luciferase, luminescence, no dopamine; hits give high values. actives 0.8% (n = 1,900). AID 646; in the data active means luminescence above about 3900
Isoprot counter: counter-screen for D1 modulators: isoproterenol response in HEK293 cells; calls only at 10 µM; HEK293 D1 CRE-luciferase, isoproterenol EC30 counter-screen; shares compounds with D1 allo mod; actives 63% (n = 2,200);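 active means luminescence in either replicate above plate mean of wells with a partly effective reference agonist dose plus 3 SD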;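 further: isoproterenol raises cAMP through native beta-adrenoceptor Gs so signal bypasses D1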
* hit, by the source's call; i = inactive; . = not tested or not shown; + = active, no number.

SMILES	ROCK2 inh	PKA inh	hDAT+cocaine	D1 allo mod	D1 PAM confirm	D1 no dopamine	Isoprot counter
CCCCNC(=O)C1CCCN1C(=O)Nc1cccc(OC)c1 (stereo not given)	-2	3	-0.78	30*	4704	1636	i
Cn1c(=O)c2c(nc(Br)n2Cc2ccc3ccccc3c2)n(C)c1=O	10	5	-0.92	.	.	.	.
O=C(CCCCn1c(=O)c2ccccc2n(CC(=O)NC2CCCC2)c1=O)NC1CCCC1	1	0	0.97	4.4*	4732	1368	i
CCOC(=O)c1ccccc1NC(=O)c1cccs1	3	4	-0.24	7.2*	8864*	1480	+
N#Cc1c(-c2cccs2)cc(-c2ccccn2)nc1N	-2	-3	0.11	5.6*	10756*	1560	+
CNc1nc(C)c(C(=O)c2ccc(Cl)cc2)s1	.	.	-0.65	.	.	.	.
CCCn1c(N2CCN(CC(=O)c3c(C)n(C)c4ccccc34)CC2)nc2c1c(=O)[nH]c(=O)n2C	1	-8	2.8*	4.4*	12284*	1832	+
CCOc1ccc(N/C(SC)=C(/C#N)C(N)=O)cc1	.	1	-0.4	5*	6796*	1504	i
NC(=O)C1CCN(C(=O)c2ccco2)CC1	.	.	-0.39	.	.	.	.
CCCn1nc2cc(C(=O)N(CC)c3ccc(OC)cc3)ccc2c1OCC	.	.	0.46	.	.	.	.
COC(C[C@@H](O)C[C@H](O)COCc1ccccc1)OC	.	.	-0.091	.	.	.	.
O=C(Nc1cccnc1)c1cnn2c(C(F)F)cc(C3CC3)nc12	3	1	0.0083	5*	16636*	1580	+
CCC(=O)Nc1ccc(/C(C)=N\NS(=O)(=O)c2ccc(C)cc2)cc1	.	.	-0.49	.	.	.	.
C=CCn1c(SCC(=O)Nc2nnc(CC)s2)nnc1-c1cccnc1	.	.	0.42	.	.	.	.
C=CCn1c2ccccc2c2nnc(SCC(=O)NC(C(=O)OC)C(C)C)nc21 (stereo not given)	4	7	0.61	4.4*	7244*	1452	i
CC[C@H](C)[C@@H](C(=O)N1CCNCC1)n1cc([C@@H](N)CO)nn1	.	.	-0.48	.	.	.	.
Cn1c(=O)[nH]c(=O)c2c1nc(N1CCCCC1)n2CCOc1ccccc1	0	6	0.19	14*	22140*	1548	+
O=C(C1CCCN1S(=O)(=O)c1ccc(Cl)c(Cl)c1)N1CCCCC1 (stereo not given)	1	1	-0.62	1.3	.	.	.
CCS(=O)(=O)CCSc1nc2c(cc1C#N)CCCC2	-1	-5	1.4	5.5*	19348*	1760	+
O=C(CCc1nc(-c2ccccc2F)no1)Nc1ccc(Oc2ccccc2)cc1	0	-3	-0.54	8.6*	4944	1544	i
Clc1ccc(C2C3=C(Nc4ncnn42)c2ccccc2CC3)cc1 (stereo not given)	.	.	-1.3	.	.	.	.
C=CCn1c2ccccc2c2nnc(SCC(=O)Nc3c(C)n(C)n(-c4ccccc4)c3=O)nc21	.	.	3*	.	.	.	.
CCc1c(C)sc(NC(=O)c2cccs2)c1C(=O)OC(C)C	1	6	-0.72	1	.	.	.
COc1ccc(-c2nnn(CC(=O)c3c[nH]c4ccccc34)n2)cc1OC	-2	5	0.2	8.1*	19116*	1776	+
CCCOC(=O)NC(CC)COC(=O)Nc1cccc(C)c1C (stereo not given)	7	8	0.89	8.2*	6072	1720	i
CCOC(=O)c1[nH]c(C)c(C(=O)OCc2c(C)noc2C)c1C	2	2	-0.37	5.1*	7568*	880	+
COc1ccc(C)cc1NC(=O)c1cc2c(C)nc3ccccc3c2o1	1	4	.	0.87	.	.	.
O=C(CCCOc1ccc(Cl)cc1Cl)N1CCN(c2ccccn2)CC1	10	9	1.7	2.9	.	.	.
CC1(C)Cc2c(c(-c3ccccc3Cl)[nH]c(=O)c2C#N)CO1	4	-1	2	.	.	.	.
C=C(C)CN1CCN(c2c(CCC#N)c(C)c(C#N)c3nc4ccccc4n23)CC1	1	1	-0.49	5.4*	11364*	1768	+

Source: PubChem BioAssay (several laboratories)
